Results reported in PubChem BioAssay.
Measured potencies and affinities stand elsewhere. Activity calls are given as the source filed them. Unless noted, the limit is not given here; nearly all actives have IC50 up to about 0.98 µM.

These compounds were tested against Calcium-dependent protein kinase 1 (Plasmodium falciparum (isolate 3D7)) (UniProt P62344) (assay: PfCDPK1 kinase inhibitors, biochemical, TCAMS library (AID 1159585;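 also: inhibitors leave more ATP so luminescence rises with inhibition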)). Details: recombinant PfCDPK1, Kinase-Glo ATP depletion luminescence.
Chain of Calcium-dependent protein kinase 1 (Plasmodium falciparum (isolate 3D7)) (P62344 whole entry, looked up): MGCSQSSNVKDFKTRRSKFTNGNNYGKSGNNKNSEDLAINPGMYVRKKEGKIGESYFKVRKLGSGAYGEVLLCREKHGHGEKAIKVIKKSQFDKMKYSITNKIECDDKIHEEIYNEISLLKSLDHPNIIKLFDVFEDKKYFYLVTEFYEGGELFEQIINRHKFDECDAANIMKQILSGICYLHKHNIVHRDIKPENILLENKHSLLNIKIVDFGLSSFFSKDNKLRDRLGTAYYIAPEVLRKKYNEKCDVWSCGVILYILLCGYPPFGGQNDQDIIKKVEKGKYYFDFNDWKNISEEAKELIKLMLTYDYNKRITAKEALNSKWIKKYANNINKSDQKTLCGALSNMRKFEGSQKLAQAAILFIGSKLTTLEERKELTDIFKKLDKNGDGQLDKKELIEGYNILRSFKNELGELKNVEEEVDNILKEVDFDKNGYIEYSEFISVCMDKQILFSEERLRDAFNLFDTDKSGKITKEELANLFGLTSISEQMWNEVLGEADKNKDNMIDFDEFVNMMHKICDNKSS

outcome, inactive:
CC(=O)Nc1ccc(C(=O)Nc2cccc(-c3cccc(-c4nc5c(C)cccc5[nH]4)c3)c2)cn1
Nc1nc2c(c(=O)[nH]1)-c1cccc(Br)c1CC2
NC(=O)c1cccc(-n2ccc3cc(CNC4Cc5ccccc5C4)ccc32)c1
Cc1[nH]c(C)c(-c2ccc(OCc3cc(F)cc(F)c3)nc2)c(=O)c1Br
C[C@@H]([C@@H](CCCCc1ccccc1)C(=O)N[C@H](C(=O)Nc1cccnc1)C(C)(C)C)N(O)C=O
CCNC(=O)NC1CCN(Cc2c(-c3cccs3)nc3ccccc3c2C(=O)N[C@@H](C)C2CCCCC2)CC1
Cc1[nH]c(C)c(-c2ccc(OCCCc3ccccn3)cc2)c(=O)c1Br
Cn1cncc1C(=O)Nc1cccc(-c2csc(-c3nc4ccccc4[nH]3)c2)c1
FC(F)(F)c1ccc2nc(-c3cccc(-c4cccc(CN5CCN(c6ccncc6)CC5)c4)c3)[nH]c2c1
CN(Cc1ccc(NC(=O)NC2CCN(C(=O)/C=C/c3ccc(Cl)c(Cl)c3)CC2)cc1)C1CCOCC1
CC(=O)N1Cc2ccccc2C1=O
O=C(Nc1cccc(-c2ccc(CN3CCCC3)cc2)c1)c1ccc(Cl)cc1
Nc1nonc1-c1nc2c(-c3cccc(Cl)c3)nccc2n1CCCNC(=O)Cc1ccc(Cl)cc1
NC1CCN(c2cnn(Cc3cccc(NC(=O)Nc4ccc(-c5ccccc5)cc4)c3)c(=O)c2Cl)CC1
COc1ccc(NC(=O)Nc2ccc(-c3ccc(-c4nc5c(C)cccc5[nH]4)s3)cc2)cc1
Cc1cccc2[nH]c(-c3cccc(-c4ccc(NC(=O)c5ccoc5)cc4)c3)nc12
Cc1nc(-c2ccccc2)nc(N2CCN(C(=O)c3ccco3)CC2)c1Cc1ccccc1F
CC(=O)N(Cc1nc(-c2cc(Cl)c(Cl)s2)cs1)c1c(C)cccc1C
O=C(CSc1nc2ccccc2c(=O)n1CC1CCCO1)Nc1cc(C(F)(F)F)ccc1Cl (stereo not given)
CCCCCCCCn1c2c(c(=N)c3c1CCC3)CCCC2
O=[N+]([O-])c1ccc(C(O)CNCCc2ccccc2)cc1OCc1ccccc1 (stereo not given)
O=C(c1cccc(-c2ccc(-c3nc4ccc(C(F)(F)F)cc4[nH]3)cc2)c1)N1CCCCC1CN1CCC(O)C1 (stereo not given)
COc1ccc2nc(NC3=NC(c4ccccn4)(c4ccccn4)C(=O)N3C)[nH]c2c1
Cn1c(NC2CCN(CC3CCN(C(=O)/C=C/c4ccc(Cl)c(Cl)c4)CC3)CC2)nc2ccccc21
O=C(Nc1ccc(Cl)c(C(F)(F)F)c1)N[C@H]1CCN(CCCCCNC(=O)[C@@H]2C[C@H]2c2ccc(Cl)c(Cl)c2)C1
CN1CCc2cc(NS(=O)(=O)c3ccc(-c4ccc(Cl)s4)cc3)c(N3CCCCC3)cc2CC1
CCc1sc(-c2ccc(C(C)(C)C)cc2)nc1C(=O)NCCCN1CCCC1=O
COc1cc2nc(N3CCC(CNC(=O)/C=C/c4cccc(C)c4)CC3)nc(N)c2cc1OC
c1cc(CN2CCc3ccccc3CC2)cc(-c2c[nH]c3nc(NC4CCCC4)ncc23)c1
O=C(Nc1ccc(OC2CCN(Cc3ccc(F)cc3)CC2)c(Cl)c1)c1ccc(F)cc1
COc1cccc(OC2CCN(C(=O)c3cc(C(C)(C)C)nn3Cc3ccccc3)CC2)c1
CN1CCN(c2ccc3nccc(CCN4CCC(NCc5ccc6c(n5)NC(=O)CO6)CC4)c3n2)CC1
CCCCNS(=O)(=O)c1ccc(NC(=O)c2cc([N+](=O)[O-])ccc2Cl)cc1
OC(CNCc1ccccc1OCc1ccccc1)c1cccc(C(F)(F)F)c1 (stereo not given)
CCc1c[nH]c2c(N(c3ccccc3)S(C)(=O)=O)cc(C(=O)N[C@@H](Cc3ccccc3)[C@H](O)CNC(C)(C)CCCC(C)C)cc12
CC1(C)N=C(N)N=C(N)N1OCCCOc1cccc2ccccc12
Cc1cc(N[C@@H](Cc2ccccc2)C(=O)NC2CCCC2)nc(NCC2CCCCC2)n1
COc1ccc(CNc2nc(NCc3ccc(C(F)(F)F)cc3)c3cc(OC)c(OC)cc3n2)cc1OC
Clc1ccc(CNc2ccnc(NCCc3coc4ccccc34)n2)c(Cl)c1
COc1ccc2nccc([C@@H](O)CN3CCC(NC(=O)[C@@H]4Cc5ccccc5CN4C(=O)OC(C)(C)C)CC3)c2c1

Each compound was assayed against Plasmodium falciparum protein kinase 6 (PK6, PF3D7_1337100) (UniProt Q8IDW1) (assay: PfPK6 kinase inhibitors, biochemical, TCAMS library (AID 1159586; call rule not given here)). Details: recombinant PfPK6, Kinase-Glo ATP depletion luminescence.
Chain of Plasmodium falciparum protein kinase 6 (PK6, PF3D7_1337100) (Q8IDW1 1-305): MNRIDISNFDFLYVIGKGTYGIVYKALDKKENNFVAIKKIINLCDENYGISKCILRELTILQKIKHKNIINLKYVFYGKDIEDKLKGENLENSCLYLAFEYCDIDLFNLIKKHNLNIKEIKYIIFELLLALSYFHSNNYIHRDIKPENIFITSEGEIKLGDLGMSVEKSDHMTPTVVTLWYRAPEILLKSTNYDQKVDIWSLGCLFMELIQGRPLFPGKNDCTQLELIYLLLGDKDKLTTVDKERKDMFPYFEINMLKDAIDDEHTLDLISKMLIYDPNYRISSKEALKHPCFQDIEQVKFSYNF

outcome, inactive:
CC(=O)Nc1ccc(C(=O)Nc2cccc(-c3cccc(-c4nc5c(C)cccc5[nH]4)c3)c2)cn1
Nc1nc2c(c(=O)[nH]1)-c1cccc(Br)c1CC2
NC(=O)c1cccc(-n2ccc3cc(CNC4Cc5ccccc5C4)ccc32)c1
Cc1[nH]c(C)c(-c2ccc(OCc3cc(F)cc(F)c3)nc2)c(=O)c1Br
C[C@@H]([C@@H](CCCCc1ccccc1)C(=O)N[C@H](C(=O)Nc1cccnc1)C(C)(C)C)N(O)C=O
CCNC(=O)NC1CCN(Cc2c(-c3cccs3)nc3ccccc3c2C(=O)N[C@@H](C)C2CCCCC2)CC1
Cc1[nH]c(C)c(-c2ccc(OCCCc3ccccn3)cc2)c(=O)c1Br
Cn1cncc1C(=O)Nc1cccc(-c2csc(-c3nc4ccccc4[nH]3)c2)c1
FC(F)(F)c1ccc2nc(-c3cccc(-c4cccc(CN5CCN(c6ccncc6)CC5)c4)c3)[nH]c2c1
CN(Cc1ccc(NC(=O)NC2CCN(C(=O)/C=C/c3ccc(Cl)c(Cl)c3)CC2)cc1)C1CCOCC1
CC(=O)N1Cc2ccccc2C1=O
O=C(Nc1cccc(-c2ccc(CN3CCCC3)cc2)c1)c1ccc(Cl)cc1
Nc1nonc1-c1nc2c(-c3cccc(Cl)c3)nccc2n1CCCNC(=O)Cc1ccc(Cl)cc1
NC1CCN(c2cnn(Cc3cccc(NC(=O)Nc4ccc(-c5ccccc5)cc4)c3)c(=O)c2Cl)CC1
COc1ccc(NC(=O)Nc2ccc(-c3ccc(-c4nc5c(C)cccc5[nH]4)s3)cc2)cc1
Cc1cccc2[nH]c(-c3cccc(-c4ccc(NC(=O)c5ccoc5)cc4)c3)nc12
Cc1nc(-c2ccccc2)nc(N2CCN(C(=O)c3ccco3)CC2)c1Cc1ccccc1F
CC(=O)N(Cc1nc(-c2cc(Cl)c(Cl)s2)cs1)c1c(C)cccc1C
O=C(CSc1nc2ccccc2c(=O)n1CC1CCCO1)Nc1cc(C(F)(F)F)ccc1Cl (stereo not given)
CCCCCCCCn1c2c(c(=N)c3c1CCC3)CCCC2
O=[N+]([O-])c1ccc(C(O)CNCCc2ccccc2)cc1OCc1ccccc1 (stereo not given)
O=C(c1cccc(-c2ccc(-c3nc4ccc(C(F)(F)F)cc4[nH]3)cc2)c1)N1CCCCC1CN1CCC(O)C1 (stereo not given)
COc1ccc2nc(NC3=NC(c4ccccn4)(c4ccccn4)C(=O)N3C)[nH]c2c1
Cn1c(NC2CCN(CC3CCN(C(=O)/C=C/c4ccc(Cl)c(Cl)c4)CC3)CC2)nc2ccccc21
O=C(Nc1ccc(Cl)c(C(F)(F)F)c1)N[C@H]1CCN(CCCCCNC(=O)[C@@H]2C[C@H]2c2ccc(Cl)c(Cl)c2)C1
CN1CCc2cc(NS(=O)(=O)c3ccc(-c4ccc(Cl)s4)cc3)c(N3CCCCC3)cc2CC1
CCc1sc(-c2ccc(C(C)(C)C)cc2)nc1C(=O)NCCCN1CCCC1=O
COc1cc2nc(N3CCC(CNC(=O)/C=C/c4cccc(C)c4)CC3)nc(N)c2cc1OC
c1cc(CN2CCc3ccccc3CC2)cc(-c2c[nH]c3nc(NC4CCCC4)ncc23)c1
O=C(Nc1ccc(OC2CCN(Cc3ccc(F)cc3)CC2)c(Cl)c1)c1ccc(F)cc1
COc1cccc(OC2CCN(C(=O)c3cc(C(C)(C)C)nn3Cc3ccccc3)CC2)c1
CN1CCN(c2ccc3nccc(CCN4CCC(NCc5ccc6c(n5)NC(=O)CO6)CC4)c3n2)CC1
CCCCNS(=O)(=O)c1ccc(NC(=O)c2cc([N+](=O)[O-])ccc2Cl)cc1
OC(CNCc1ccccc1OCc1ccccc1)c1cccc(C(F)(F)F)c1 (stereo not given)
CCc1c[nH]c2c(N(c3ccccc3)S(C)(=O)=O)cc(C(=O)N[C@@H](Cc3ccccc3)[C@H](O)CNC(C)(C)CCCC(C)C)cc12
CC1(C)N=C(N)N=C(N)N1OCCCOc1cccc2ccccc12
Cc1cc(N[C@@H](Cc2ccccc2)C(=O)NC2CCCC2)nc(NCC2CCCCC2)n1
COc1ccc(CNc2nc(NCc3ccc(C(F)(F)F)cc3)c3cc(OC)c(OC)cc3n2)cc1OC
Clc1ccc(CNc2ccnc(NCCc3coc4ccccc34)n2)c(Cl)c1
COc1ccc2nccc([C@@H](O)CN3CCC(NC(=O)[C@@H]4Cc5ccccc5CN4C(=O)OC(C)(C)C)CC3)c2c1
